# Reference: PubChem BioAssay AID2314 (National Center for Advancing Translational Sciences (NCATS), 2010)
# Screen size: about 300,000 compounds; about 37,000 (12%) were called active. Rule as the data show it: active = max response mostly above about 13% (no sharp cut-off); inactive = mostly below about 14%. This excerpt belongs to a sample that is enriched for actives.
# Test: Cycloheximide Counterscreen for Small Molecule Inhibitors of Shiga Toxin; also: read at 38.3 µM for the half of the compounds with a filed dose; 0% is about no effect
# Details: cell reporter, cycloheximide protein synthesis inhibition counterscreen; stronger effect = higher value
row,SMILES,max response
1,CCc1c(C)nc2cc(C)[nH]n2c1=O,-1.78% (inactive)
2,Cc1cc(C)c2nc(N3CCC(C(=O)NCCN4CCOCC4)CC3)sc2c1,-2.32% (inactive)
3,CCc1c(C)nc2c(OC)cccc2c1Cl,10.5% (active)
4,CN1CCN(/N=C/c2ccc(C#N)cc2)CC1,24.2% (active)
5,COc1ccc(NC(=O)C2CCC(CNC(=O)[C@@H]3Cc4ccccc4CN3)CC2)cc1 (stereo partly drawn),15.5% (inactive)
6,COc1ccccc1N1CCN(C(=O)c2ccc(Cl)c(S(=O)(=O)N3CCCC3)c2)CC1,1.2% (inactive)
7,CCc1ccc(-c2nnn(Cc3nc4ccccc4s3)n2)cc1,38.7% (active)
8,CCc1ccccc1NC(=O)CN(C)S(=O)(=O)c1ccc2c(c1)c(=O)n(C)c(=O)n2C,-5.59% (inactive)
9,NC(=O)c1ccc(NC(=O)COC(=O)c2c3c(nc4ccccc24)/C(=C\c2ccc4c(c2)OCO4)CCC3)cc1,38.8% (active)
10,O=c1[nH]nc(CSCc2ccccc2Cl)[nH]1,-2.59% (inactive)
11,Cc1cc(/C=C(/C#N)C(=O)Nc2ccc(Cl)cc2)c(C)n1-c1cccnc1,1.53% (inactive)
12,O=S(=O)(c1ccc(F)cc1)N1CCN=C1SCc1cccc(F)c1,7.74% (inactive)
13,C(=N/Nc1cc(N2CCOCC2)nc(N2CCOCC2)n1)/c1ccccc1,-4.51% (inactive)
14,CC(=O)Nc1ccc(S(=O)(=O)N(C)CC(=O)NCCC2=CCCCC2)cc1,8.71% (inactive)
15,COc1ccc(-c2oc(/N=C/N3CCCC3)c(C#N)c2-c2ccc(OC)cc2)cc1,-5.61% (inactive)
16,O=C(NNC(=O)c1ccco1)Nc1ccccc1,12.6% (inactive)
17,Cc1c(C(=O)NC(C)C2CC3CCC2C3)cccc1[N+](=O)[O-] (stereo not drawn),-3.79% (inactive)
18,COc1cc(/C=C(\C#N)c2nc3c(s2)CC(C)CC3)ccc1O (stereo not drawn),26.5% (active)
19,COc1cccc(NC(=O)c2cc(S(=O)(=O)N3CCc4ccccc43)cn2C)c1,-2.59% (inactive)
20,CCN1CCN(c2nc(Nc3cc(OC)ccc3OC)nc(Nc3cc(OC)ccc3OC)n2)CC1,-2.31% (inactive)
21,Cc1nn(-c2ccccc2)c(C)c1/C=C/C(=O)OC(C)C(N)=O (stereo not drawn),18.6% (active)
22,O=C(NC(Cc1ccccc1)C(=O)O)/C(=C\c1ccccc1)NC(=O)c1ccco1 (stereo not drawn),-3.05% (inactive)
23,O=C(O)c1cc(S(=O)(=O)N(Cc2ccccc2)c2cccc(C(F)(F)F)c2)ccc1Cl,-2.82% (inactive)
24,O=C(CSCc1c(F)cccc1Cl)NCC1CCCO1 (stereo not drawn),13.1% (inactive)
25,CCC(C(=O)Nc1ccc2c(c1)OCCO2)c1ccccc1 (stereo not drawn),19.2% (active)

row,SMILES,max response
1,c1ccc(C2CNCc3c2ccc2ccccc32)cc1 (stereo not drawn),-1.66% (inactive)
2,CCc1ccccc1OCC(=O)Nc1ccc2c(c1)OCCO2,35.2% (active)
3,COc1ccc(-c2noc(CNC(=O)C(C)Oc3ccccc3)n2)cc1 (stereo not drawn),0.411% (inactive)
4,Cc1ccc(SCCC(=O)Nc2cc(C)on2)cc1,5.3% (inactive)
5,Cc1ccc2c(c1)C1CN(C)CCC1N2C(=S)Nc1ccc(Cl)cc1Cl (stereo not drawn),-1.23% (inactive)
6,Cc1ccc(-n2nc3c(c2NC(=O)c2ccc4c(c2)OCO4)CSC3)c(C)c1,-1.7% (inactive)
7,C/C(=N\NC(=S)NCc1ccccc1)C1CCCCC1,-2.61% (inactive)
8,O=C(NNS(=O)(=O)c1ccc([N+](=O)[O-])cc1)C1CCCCC1,10.1% (inactive)
9,N#Cc1ccc(C(=O)Nc2cccc3cccnc23)c(F)c1,-0.854% (inactive)
10,COc1cccc(CC2(CO)CCCN(CC3=Cc4cc(OC)ccc4OC3)C2)c1 (stereo not drawn),-0.657% (inactive)
11,Cc1sc2nc(CSCC(=O)Nc3c(Cl)cccc3Cl)[nH]c(=O)c2c1C,13.5% (inactive)
12,Cc1ccc(-c2ccc(=O)n(Cc3ccc(F)cc3Cl)n2)cc1,7.94% (inactive)
13,C=CCn1c(C2CC(=O)N(c3ccc(C)cc3)C2)nc2ccccc21 (stereo not drawn),-5.17% (inactive)
14,CC(C)CC(=O)N/C(N)=N/c1nc2ccccc2s1,44.8% (active)
15,Cc1ccc2cc(/C=N/Nc3ccc(C(=O)O)cc3)c(Cl)nc2c1,33.1% (active)
16,Cc1ccc(CCNC(=O)c2ccc3nc4ccccc4c(=O)n3c2)cc1,4.5% (inactive)
17,Cc1ccc(-n2nc(C)c(/C=N/NC(=O)c3cccs3)c2Cl)cc1,41.5% (active)
18,COc1ccc(CN2CCC(n3nccc3NC(=O)CCCc3ccccc3)CC2)cc1C,-6.15% (inactive)
19,COc1ccccc1C(=O)OCC(=O)NCCNC(=O)COC(=O)c1ccccc1OC,-1.55% (inactive)
20,Cc1nc(-c2ccc([N+](=O)[O-])cc2)c(-c2ccccc2)o1,-2.35% (inactive)
21,Cc1ccc(NS(=O)(=O)c2ccc(-c3coc(C)n3)cc2)c(C)c1,4.71% (inactive)
22,N#C/C=C1\Sc2ccccc2C(=O)N1CC(=O)N1CCN(S(=O)(=O)c2ccccc2)CC1,27.7% (active)
23,CCOC(=O)c1c(S(=O)(=O)Nc2ccc(CN3CCC(C)CC3)cc2)c(C)n(C)c1C,-1.22% (inactive)
24,CCn1c(SCC(=O)Nc2nccs2)nnc1-c1ccncc1,-3.78% (inactive)
25,Cc1ccccc1C(=O)OC1OC(=O)C(Cl)=C1Nc1ccccc1 (stereo not drawn),0.412% (inactive)

row,SMILES,max response
1,CN1CCN(NC(=O)c2ccc(S(=O)(=O)N3CCCCCC3)cc2)CC1,-2.75% (inactive)
2,COc1ccc(CCNC(=S)NC(=O)/C=C/c2ccc(C)cc2)cc1OC,9.56% (inactive)
3,Oc1ccc(/C=N/Nc2ccc(C(F)(F)F)cn2)cc1O,57.2% (active)
4,NC(=O)c1c(NC(=O)CSc2nc(N)cc(=O)[nH]2)sc2c1CCCC2,-0.688% (inactive)
5,COc1ccc(OC)c(S(=O)(=O)n2c([N+](=O)[O-])cnc2C)c1,1.29% (inactive)
6,Cc1nc(COc2cccc(Cl)c2)sc1C(=O)/C=C/N(C)C,40.9% (active)
7,CCC(=O)OCCNc1nc(-c2ccccc2)nc2ccccc12,1.39% (inactive)
8,COC(c1ccccc1)c1nnc(CCC(=O)N2CCN(CCOc3ccccc3)CC2)o1 (stereo not drawn),-3.13% (inactive)
9,O=[N+]([O-])c1ccc2[nH]c3c(c2c1)CCCC3O (stereo not drawn),-4.82% (inactive)
10,CC(C)(C)c1cc(C(=O)NN)n(Cc2ccc(Cl)cc2Cl)n1,-2.75% (inactive)
11,Cc1cc2c(cc1C)N(Cc1ccccc1)C1=NCCCN12,-2.27% (inactive)
12,O=C(c1cc2ccccc2s1)N1CCN(c2ccccn2)CC1,-0.772% (inactive)
13,COc1ccc(N2CCN(C(=O)c3cn(C)c4ccc(S(=O)(=O)N5CCOCC5)cc4c3=O)CC2)cc1,0.725% (inactive)
14,O=C(NCCS(=O)(=O)N1CCN(c2ccccc2F)CC1)c1ccc(Br)o1,8.75% (inactive)
15,COc1ccc(-n2nnnc2SCC(=O)NCc2cccs2)cc1,-3.1% (inactive)
16,COc1ccccc1CNC(=O)c1ccc(N(C)S(=O)(=O)c2ccc(C)cc2)cc1,-0.735% (inactive)
17,COc1ccc(CCn2c(=N)c(C(=O)NCC3CCCO3)cc3c(=O)n4cccc(C)c4nc32)cc1OC (stereo not drawn),-4.64% (inactive)
18,COc1ccc(S(=O)(=O)N2CCSCC2)cc1,-2.78% (inactive)
19,CC1CCCN(C(=O)c2ccc3c(c2)C(=O)N(CCC2=CCCCC2)C3=O)C1 (stereo not drawn),2.05% (inactive)
20,O=S(=O)(c1cccc2nonc12)N1CCN(c2cccc(Cl)c2)CC1,0.53% (inactive)
21,CCc1cccc(C)c1NS(=O)(=O)c1cc(Br)cnc1N,-7.68% (inactive)
22,CN1CCN(c2ccc([N+](=O)[O-])c(Sc3nc4ccccc4[nH]3)c2)CC1,-2.61% (inactive)
23,COCCCNC(=S)NNC(=O)C(O)(c1ccccc1)c1ccccc1,-2.66% (inactive)
24,CCn1nccc1C(=O)Nc1ccc(S(=O)(=O)NC23CC4CC(CC(C4)C2)C3)cc1,9.31% (inactive)
25,CC12CCC(C(=O)N(NC(=O)c3ccccc3O)C1=O)C2(C)C (stereo not drawn),11.2% (active)

row,SMILES,max response
1,CCc1c(C)sc(NC(=O)c2ccc(Br)o2)c1C(=O)OC,5.7% (inactive)
2,CCCCCn1c(=O)c(C(=O)Nc2c(C)n(C)n(-c3ccccc3)c2=O)c(O)c2ccccc21,-1.67% (inactive)
3,CCc1nn(CCCN2CCN(c3cccc(Cl)c3)CC2)c(=O)n1CCOc1ccccc1,-3.76% (inactive) [middle of 4 runs]
4,CCc1c(C)nc(N)n2c(SCC(=O)NC3CCCCC3)nnc12,11.5% (inactive)
5,CCC(=O)Nc1ccc(C(=O)N2CCN(C(=O)c3ccco3)CC2)cc1,-1.69% (inactive)
6,COc1cccc(C(=O)NNC(=O)/C=C/c2ccccc2)c1,0.531% (inactive)
7,CCOC(=O)C1(Cc2ccc(Cl)cc2)CCN(C(=O)C2=NNC(=O)CC2)CC1,10.1% (active)
8,COc1cccc(CNC(=O)c2nnn(CC(=O)Nc3cc(C)ccc3C)c2N)c1,7.9% (inactive)
9,COc1ccc(OCCn2ccnc2C)cc1,-3.23% (inactive)
10,CCOc1ccc(C(=O)Nc2nccs2)cc1[N+](=O)[O-],28.1% (active)
11,CC(CC(=O)N1CCN(S(=O)(=O)c2ccccc2)CC1)n1cncn1 (stereo not drawn),-1.89% (inactive)
12,Cc1ccc(S(=O)(=O)c2c[nH]c3ccc(C)cc3c2=O)cc1,-2.63% (inactive)
13,O=C1CCCCN1CCCC(=O)N1CCCC(Nc2ccc(F)cc2)C1 (stereo not drawn),2.17% (inactive)
14,COc1cc(/C=N/NC(=O)c2cc(C)n(-c3ccc(F)cc3)c2C)cc(OC)c1O,18.9% (inactive)
15,Cc1ccc(S(=O)(=O)N2CCN(CC(=O)N/N=C/c3ccc(Br)s3)CC2)cc1,-1.09% (inactive)
16,O=C(Cn1c(=O)sc2ccccc21)Nc1ccc2c(c1)OCCO2,-0.826% (inactive)
17,N#Cc1ccc(N2Cc3ccccc3/C2=N/C(=O)Nc2ccc(Cl)cc2)cc1,15% (inactive)
18,CC(C)(C)N(Cc1ccccc1)C(=O)COC(=O)CCc1c[nH]c2ccccc12,-0.22% (inactive)
19,CC(OC(=O)c1ccc2noc(-c3ccccc3)c2c1)C(N)=O (stereo not drawn),2.78% (inactive)
20,COc1ccc2cc(CCl)c(Cl)nc2c1,27% (active)
21,CCN(CC)CCCNC(=O)c1cc(-c2cccc(Cl)c2)on1,0.892% (inactive)
22,CC(=O)c1cc(-c2ccccc2)n(CCC(=O)NC2CCCCCC2)c1C,-2.48% (inactive)
23,CCCCNC(=S)N/N=C1\CCCCc2ccccc21,-5.15% (inactive)
